FLuc counter – firefly luciferase modulation, counter-screen for miR-21 project | 360,000 compounds, 6.9% hits | Potency, µM (top dose mostly 57.5 µM), for inactives: top-dose activity change, negative = inhibition, usual class: inhibitors | AID 588342 | purified FLuc, Km substrates, luminescence inhibition;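 also: plate controls were vehicle for no effect and reference inhibitor for full effect; nearly all actives have a fitted effect of over 55% in size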
Target sequence (P08659 whole entry, looked up): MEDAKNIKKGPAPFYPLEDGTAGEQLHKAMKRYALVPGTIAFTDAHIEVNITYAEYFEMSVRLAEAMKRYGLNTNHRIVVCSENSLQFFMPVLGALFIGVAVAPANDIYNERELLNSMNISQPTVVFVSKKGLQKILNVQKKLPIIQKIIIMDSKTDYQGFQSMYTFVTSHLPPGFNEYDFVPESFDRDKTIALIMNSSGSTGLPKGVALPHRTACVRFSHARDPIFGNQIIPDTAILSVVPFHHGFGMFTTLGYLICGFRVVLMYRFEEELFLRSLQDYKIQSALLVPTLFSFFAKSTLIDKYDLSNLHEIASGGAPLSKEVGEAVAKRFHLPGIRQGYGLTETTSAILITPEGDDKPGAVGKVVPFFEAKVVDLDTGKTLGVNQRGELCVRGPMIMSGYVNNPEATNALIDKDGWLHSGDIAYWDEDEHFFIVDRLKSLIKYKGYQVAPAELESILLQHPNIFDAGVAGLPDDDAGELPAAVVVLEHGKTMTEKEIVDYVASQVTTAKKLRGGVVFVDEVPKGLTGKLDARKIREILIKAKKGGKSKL
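Biochemical qHTS of compounds, final roughly 60 µM downward over six points, against 10 nM purified firefly luciferase using Km concentrations of substrates (10 uM D-luciferin, 10 uM ATP) in Tris acetate pH 7.5 buffer; luminescence output.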
NPC1 prom act – activates the NPC1 promoter. Huh7 NPC1 promoter luciferase reporter, 24 h. Potency, µM (series often up to 9.22 µM), for inactives: at the top dose activation, hits mostly activators. 320,000 compounds, 2.4% hits. AID 485313; also: % of control where 0% means no effect; nearly all actives have a fitted effect of over 60% in size
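Compounds in DMSO were transferred onto Huh7 NPC1-luciferase reporter cells pre-incubated 2 h; after 24 h at 37 °C, Amplite reagent was dispensed and luminescence recorded 10 min later.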
ELG1 genotox – induces genotoxicity in HEK293T cells with luciferase-tagged ELG1; 330,000 compounds, 1.3% hits; Potency, µM (series often up to 46 µM), for the others: at the top dose activity change, positive = activation, actives largely listed as activators; AID 504466; HEK293T ELG1-luciferase reporter, luminescence, 16 h; also: % of control where 0% means no effect; nearly all actives have a fitted effect of over 60% in size
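Genotoxic stress is detected as increased luminescence from luciferase-tagged ELG1 in HEK293T cells, measured with ONE-Glo after a 16 hr treatment at 37 °C.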
Rab9 promoter act – Rab9 promoter activation | Huh7 Rab9 promoter-luciferase reporter, luminescence, 24 h | Potency, µM (top dose mostly 9.22 µM), for inactives: at the top dose activation, negative = inhibition, hits mostly activators | 320,000 compounds, 2.8% hits; also: % of control where 0% means no effect; nearly all actives have a fitted effect of over 60% in size
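Promoter activation is measured as luciferase luminescence in Huh7 cells stably transfected with a Rab9 promoter–luciferase construct, following 24 h compound exposure at 37 °C and 10 min reagent incubation at ambient temperature.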
ELG1 repair inh – ELG1-dependent DNA repair inhibition; HEK293T ELG1-luciferase reporter, luminescence, 16 h; DNA damage induced by 5-fluorouridine; Potency, µM (series often up to 46.1 µM), inactives show at the highest dose activity change, negative = inhibition, actives largely listed as inhibitors; 330,000 compounds, 2.3% hits; AID 504467; also: % is scaled to controls: 0 for no effect and ±100 for the full control effect; nearly all actives have a fitted effect of over 55% in size
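Overnight (16 hr) co-exposure of 2,000 cells/well to 5-fluorouridine and compound at 37 °C preceded detection. Luciferase was quantified via ONE-Glo luminescence; loss of signal denotes inhibition.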
SMN2 splice up – enhancers of SMN2 splice variant expression; HEK293 SMN2-luciferase splicing reporter, luminescence, 30-36 h; Potency, µM (top dose mostly 46.1 µM), inactives show at the highest dose activity change, positive = activation, hits mostly activators; 210,000 compounds, 2.8% hits; AID 1458; also: % of control where 0% means no effect; nearly all actives have a fitted effect of over 55% in size
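qHTS luciferase splicing reporter: luminescence rises when SMN2 exon 7 is included in transfected HEK293 cells. Compound exposure lasted 30-36 h at 37C, with 4.5 mM final sodium butyrate as control, followed by a ONE-Glo read.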
* = called active by the depositor; ? = inconclusive; . = not tested or not shown; [ ] = another dose, or the depositor's remark. The list is not random: actives were taken first. Their share in the collection is about 9.4%. Calls follow the shape of the dose curve; as a rule, active = well fitted curve in the direction sought with a large enough effect; inconclusive = small, poorly fitted or top-dose-only effect, or another doubt; inactive = no such curve, though single readings can be large; an effect the other way counts as inactive or inconclusive. Potency is read from the fitted curve at half-maximal effect.

SMILES	FLuc counter	NPC1 prom act	ELG1 genotox	Rab9 promoter act	ELG1 repair inh	SMN2 splice up
Cc1cc(OCC(=O)Nc2ccncc2)ccc1Cl	?	1%	-2%	-4%	-26%	.
CCOc1ccc(CNC(=O)c2ccc(Sc3ccc(C)cc3)c(N)c2)cc1OC	-19%	.	.	.	.	.
COc1cc(/C=C2\C(=O)ON=C2c2ccccc2)cc(Cl)c1O	19µM*	-6%	0%	-11%	12%	7%
COc1ccccc1CNC(=O)COC(=O)c1ccc(-n2cnnn2)cc1	-1%	-3%	6%	4%	12%	.
COc1ccccc1NC(=O)COC(=O)c1c(C)nn(-c2ccccc2)c1C	7.6µM*	?	14%	?	13%	.
Cc1ncc(CO)c(CNc2ccc(-c3nc4ccccc4[nH]3)cc2)c1O	3.4µM*	1µM*	?	1.6µM*	?	.
CNC(=S)N/N=C1\C(=O)c2cccc3cccc1c23	?	22%	?	?	?	27%
Cc1nn(-c2nnc(NC3CCCCC3)nn2)c(C)c1Br	4.3µM*	2.2µM*	18µM*	2.2µM*	?	13µM*
Cc1ccc2nc(-c3cc(-c4ccccc4)no3)cn2c1	0.21µM*	0.79µM*	0.26µM*	0.25µM*	?	.
COc1c(C)cc(S(=O)(=O)NCCc2c(C)[nH]c3ccccc23)c(C)c1C	3%	.	.	.	.	-8%
CCc1ccc(CNC(=O)C2Cc3cc(S(=O)(=O)N4CCCCCC4)ccc3N2C(C)=O)cc1 (centres undefined)	0%	.	.	.	.	.
COc1ccc(Nc2oc(-c3ccc(COc4ccccc4C)o3)nc2C#N)cc1	0%	.	.	.	.	.
c1c2c(cc3sc(N4CCOCC4)nc13)OCO2	6µM*	2.8µM*	?	1.1µM*	?	11µM*
CN(C)S(=O)(=O)c1cccc(NC(=O)c2c[nH]c3ccccc23)c1	21µM*	15%	-12%	17%	6%	.
CSc1ccc(CNC(=O)Cn2c(-c3cccs3)cc3cc(F)ccc32)cc1	-2%	.	.	.	.	.
COc1cc(NC(=O)CN2CCN(c3ccccc3O)CC2)c(C)cc1[N+](=O)[O-]	-2%	1%	-5%	-1%	21µM*	?
Cc1occc1-c1nnc(SCC(=O)N2CCN(c3ccccc3)CC2)n1C	4%	-1%	-10%	0%	?	-35%
CCN(CC)C(=O)Cn1c(=O)n(-c2ccc(OC)cc2OC)c(=O)c2c(C)c(C(=O)N(CC)CC)sc21	2%	.	.	.	.	.
CN(C)c1nc(N)c(C(=O)Nc2cccnc2)nc1Cl	.	.	.	.	.	11µM*
COc1cccc(CNC(=O)Cc2ccc(NC(=O)C3=C(C)OCCS3)cc2)c1	1.9µM*	?	?	3.2µM*	?	.
CCn1cc(C(=O)N2CCN(c3ccccc3)CC2)c(=O)c2cc(S(=O)(=O)N3CCC(C)CC3)ccc21	-13%	.	.	.	.	3%
O=C(CSc1nc2ccc(NC(=O)CSc3nnnn3-c3ccccc3)cc2s1)Nc1ccccc1	5%	-4%	13%	-2%	?	-29%
O=C(CSc1nc2nn(-c3ccccc3)c(=O)c-2c2n1CCCCC2)Nc1ccc(OC(F)F)cc1	.	.	-4%	.	13µM*	.
COCCn1c(C)cc(C(=O)COC(=O)c2ccc(Cl)c(S(N)(=O)=O)c2)c1C	0.76µM*	0.5µM*	0.58µM*	0.5µM*	?	.
O=[N+]([O-])c1ccccc1-c1ccc(C(=S)N2CCCC2)o1	21µM*	?	-6%	2.8µM*	?	11µM*
SMILES	FLuc counter	NPC1 prom act	ELG1 genotox	Rab9 promoter act	ELG1 repair inh	SMN2 splice up
COc1ccc(N2CCN(C(=O)Cc3noc4ccc(C)cc34)CC2)cc1	-20%	.	.	.	.	.
COc1ccc(N2CCN(C(=O)C3CCN(S(=O)(=O)c4cn(C)cn4)CC3)CC2)cc1	-1%	.	.	.	.	.
O=C(c1cccc(COc2ccc(Cl)cc2Cl)c1)N1CCN(c2ccccn2)CC1	4.8µM*	.	.	.	.	4µM*
Cc1ccc(-n2c(-c3ccccc3)c[n+]3c2CCc2ccccc2-3)c(C)c1	-2%	-46%	-12%	-44%	?	-87%
CC1=C(c2ccc(F)cc2)[N+](=O)C(C)(C)N1[O-]	27µM*	-5%	-1%	-2%	12%	.
O=C(N/N=C/C(Br)=C/c1ccccc1)c1ccccc1F	11µM*	3.5µM*	18µM*	3.2µM*	?	.
COc1ccccc1NC(=O)C1=C(C)Nc2nnnn2C1c1ccc(C(F)(F)F)cc1 (centres undefined)	-11%	.	.	.	.	-13%
Cc1nc(COC(=O)c2cc(O)c3ccccc3c2O)cs1	5.4µM*	-2%	0%	4%	0%	-1%
COc1ccc(C2C(=O)N(C3CCCCCC3)CC(=O)N2CCc2ccc(OC)c(OC)c2)cc1 (centres undefined)	-1%	.	.	.	.	.
O=C(NCc1ccccc1Cl)NCc1noc2ccccc12	-20%	.	.	.	.	.
Cc1ccc(OCCSc2nc3ccccc3n2CC(=O)N2CCCCC2)c(C)c1	-2%	.	.	.	.	.
CCCn1c2ccccc2c2cnn(CC(=O)N(Cc3ccccc3)C(C)C)c(=O)c21	-10%	.	.	.	.	.
COc1ccccc1CNC(=O)c1ccccc1C(=O)NC(CC(C)C)C(=O)NCc1ccccc1OC (centres undefined)	0%	-4%	-3%[9.26 µM]	4%	21µM*	.
COc1ccc(C(=O)N/N=C/c2ccc3cccc(OCc4ccccc4)c3n2)cc1	1.5µM*	20%	-7%	21%	15µM*	-2%
CC1CCc2nc(NC(=O)Cc3cccs3)sc2C1 (centres undefined)	9.5µM*	3.2µM*	9.2µM*	2.2µM*	?	14µM*
N#Cc1c(NCCN)nc(NCc2ccccc2)c2c1CCN(Cc1ccccc1)C2	-4%	10%	-24%	-2%	13µM*	.
COc1ccc(C)cc1NC(=O)Nc1cccc(C(=O)O)c1	?	-1%	4%	-2%	10%	.
O=C(OCC(=O)N1CCCCC1)c1c[nH]c2ccccc12	17µM*	24%	?	?	?	.
CCc1ccc(Nc2nnc(SCC(=O)N(C)C3CCS(=O)(=O)C3)s2)cc1 (centres undefined)	0.43µM*	3.5µM*	?	?	?	.
CCOc1ccccc1NC(=O)CSc1nnc(CC)c(CC)n1	3%	.	.	.	.	.
Cc1cccc(NC(=O)c2ccc3c(=O)n4c(nc3c2)CCCCC4)n1	4.8µM*	1.3µM*	?	0.5µM*	?	.
CN1C(=O)Cc2cc(S(=O)(=O)CCC(=O)Nc3ccc(Cl)cc3)ccc21	-2%	.	.	.	.	.
O=C(Cn1c(COc2ccccc2)nc2ccccc21)Nc1cccc(Cl)c1	-12%	-2%	11%	1%	?	.
CCOC(=O)c1c(N)c2cc([N+](=O)[O-])ccc2n1C	4%	11%	9%	-3%	28%	.

Source: PubChem BioAssay
